Only some compounds are listed: those with a hit (about 2.4% of all), similar ones and a draw of the others.
D2 PAM-1: D2 dopamine receptor (human) potentiation; AID 485347; 340,000 tested, 0.34% active; P14416; HEK293 T-REx D2, calcium flux, EC20 dopamine potentiation; potentiation, % at 10 µM;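 active means potentiation over 3 SD above the plate norm, cut at about 30% in these data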; further: 0% is about no effect
Target sequence (P14416 whole entry, looked up): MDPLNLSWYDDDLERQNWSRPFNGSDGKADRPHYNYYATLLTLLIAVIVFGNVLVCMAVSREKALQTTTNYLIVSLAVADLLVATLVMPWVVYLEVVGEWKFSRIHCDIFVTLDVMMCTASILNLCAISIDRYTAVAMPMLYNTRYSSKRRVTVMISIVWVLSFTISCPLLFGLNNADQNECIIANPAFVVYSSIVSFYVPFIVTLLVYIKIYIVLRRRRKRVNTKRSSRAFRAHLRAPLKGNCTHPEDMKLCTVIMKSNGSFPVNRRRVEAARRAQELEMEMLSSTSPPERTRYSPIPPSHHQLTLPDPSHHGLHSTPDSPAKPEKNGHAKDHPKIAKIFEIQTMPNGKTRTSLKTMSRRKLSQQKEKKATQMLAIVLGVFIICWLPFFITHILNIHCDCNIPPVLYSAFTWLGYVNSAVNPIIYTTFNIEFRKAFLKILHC
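Potentiation of an EC20 dopamine calcium response is measured in a force-coupled, tetracycline-inducible Hek293 Trex D2 line. Compound-only kinetic reads over 180 s flag agonists before dopamine addition.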
D2 antag: D2 dopamine receptor (human) antagonism. P14416. HEK293 TREx D2 cells, calcium flux, dopamine EC80. inhibition, % at 10 µM. 340,000 tested, 2% active; in the data active means inhibition above about 30%; inactive means below that, where a call was filed; further: 0% is about no effect
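Compounds are added to dye-loaded, induced HEK293 T-REx cells coupled to calcium release via D2; after a 3 min kinetic read an EC80 dopamine stimulus is given and fluorescence is recorded for 3 more min.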
D2 ag-1: D2 dopamine receptor (human) agonism. P14416. HEK293 T-REx D2 cells, calcium flux agonist mode. activation, % at 2 µM. 340,000 tested, 0.53% active;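 active means activation over 3 SD above normal in the single-dose calcium agonist read, cut at about 30% in these data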; further: 0% is about no effect
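Calcium-flux readout, 1 cycle/sec over 180 s following compound pin transfer, in inducible HEK293 Trex D2 cells (force-coupled); dopamine controls included. Positive calcium responses during this window marked compounds as potential agonists.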
D2 PAM-2: positive allosteric modulators of human D2 dopamine receptor | DiscoveRx D2 beta-arrestin cells, luminescence, 90 min; 100% = 57 uM dopamine signal | potentiation, % (concentration not given with the values) | 360,000 tested, 0.23% active; in the data active means potentiation above about 50%
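D2 cells co-treated with compound plus 50 nM dopamine (EC20) for 90 min at 37 deg C to detect potentiation. Beta-arrestin recruitment was read as enzyme-fragment luminescence after 1 h at ambient temperature. Full response was set by 57 uM dopamine.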
D2 ag-2: human D2 receptor agonism in beta-arrestin assay; activation, % (concentration not given with the values); 360,000 tested, 0.084% active; AID 624465; P14416; DiscoveRx PathHunter D2 beta-arrestin, luminescence, 90 min; 100% = 57 uM dopamine signal; in the data active means activation above about 40%
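DiscoveRx PathHunter D2 beta-arrestin cells (2,100/well) attached overnight, then compound-stimulated 90 min at 37 C in HBSS/10 mM HEPES/0.1% Tween-20 buffer; beta-galactosidase complementation read by luminescence after 1 h at ambient temperature. Dopamine 57 uM final (EC100) as control.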
Numbers without * were called inactive; ? = inconclusive; · = not tested or not shown.

SMILES	D2 PAM-1	D2 antag	D2 ag-1	D2 PAM-2	D2 ag-2
CCCCCc1c(C)nc(N2CCc3ccccc3C2)[nH]c1=O	-14	32*	-2	-16	-4
CCCCN1C2CCCC1CC(NC(=O)c1cccc(Cl)c1)C2 (stereo not given)	-24	31*	0	-30	-3
Cc1coc2c1c(C)cc1oc(=O)c(Cc3ccccc3)c(C)c12	-2	43*	1	11	-1
Cc1nnc(C)n1/N=C/c1ccc(O)cc1	2	-4	0	-6	0
CCc1cccc(C)c1NC(=O)c1cc(S(=O)(=O)N2CCN(c3ccccc3)CC2)ccc1F	-17	·	1	·	·
O=C(/C=C/c1cccc(F)c1)NC1CCN(Cc2ccccc2)CC1	-25	56*	-1	-18	-3
COc1ccc(NC(=O)c2ccc(OCC3CCCO3)cc2)cc1Cl (stereo not given)	-4	47*	1	25	8
S=C(NCCc1ccccc1)Nc1ccccc1N1CCOCC1	1	45*	1	-7	-5
O=C(CSc1nnnn1Cc1ccccc1)NCCc1ccccc1	-1	32*	-2	2	-3
CC1(C)CC(=O)C(C=NCCc2ccc(S(N)(=O)=O)cc2)=C(O)C1	·	·	·	-4	-2
Cc1ccc(S(=O)(=O)N(C)c2ccc(C(=O)Nc3cccnc3)cc2)cc1	-5	35*	0	-28	-1
CCOc1ccc(-n2c(=O)c3c(C)c(C)sc3n(Cc3c(F)cccc3Cl)c2=O)cc1	-2	·	0	·	·
Cc1ccc2c(c1)c(=O)c1ccccc1n2CCCC(=O)Nc1ccc(C)c(F)c1	5	·	-2	·	·
COc1cc(OC)cc(C(=O)N2CCN(c3ccccn3)CC2)c1	3	-4	-1	1	5
Cc1cccc(C(=O)NC2=NC(c3ccc(Cl)cc3)CC(=O)N2)c1 (stereo not given)	-7	·	0	·	·
Cc1cc(C)cc(NC(=O)Cc2csc(COc3cccc(C)c3)n2)c1	-16	·	-1	·	·
COc1cccc(N2C(=O)N(CC(=O)NCc3cccc(OC)c3OC)c3ccccc3S2(=O)=O)c1	-2	·	0	·	·
O=c1oc(-c2ccc(O)c(O)c2)cc2cc(O)cc(O)c12	·	·	·	51*	?
COc1ccc(NC(=O)CS(=O)(=O)c2cn(CC(=O)N(C(C)C)C(C)C)c3ccccc23)c(OC)c1	10	13	-1	12	0
COc1nc2ccccc2nc1N1CCN(Cc2ccc3c(c2)OCO3)CC1	-27	51*	-1	-34	-3
CCOC(=O)C1=C(C)NC2=C(C(=O)CCC2)C1c1coc2ccccc2c1=O (stereo not given)	6	-7	1	-5	-2
CCC(C(=O)NCCc1ccccc1)n1nc(C)c2sc3ccccc3c2c1=O (stereo not given)	0	·	0	·	·
O=C(OCC12CC3CC(CC(C3)C1)C2)c1ccc(NCc2cc(O)ccc2O)cc1	·	·	·	55*	?
COc1ccccc1CCNC(=O)CCc1c(C)c2cc3c(C)coc3cc2oc1=O	-3	·	-1	·	·
CC(C)c1ccc(NC(=O)Cc2cn(C)c3ccccc23)cc1	-8	49*	0	-9	-4
SMILES	D2 PAM-1	D2 antag	D2 ag-1	D2 PAM-2	D2 ag-2
Cc1cc(=O)[nH]c(N/N=C/c2ccc(-c3ccc(F)cc3)o2)n1	-9	48*	-1	-6	-4
CCOCCCNCc1ccc(OC)c(OC)c1	-6	36*	-1	-13	-1
COc1ccc(Cl)cc1NS(=O)(=O)c1cccc(C(=O)NCC(c2ccco2)N(C)C)c1 (stereo not given)	-19	60*	0	-43	-3
O=C(CN1CCN(c2ccc(O)cc2)CC1)Nc1ccc(S(=O)(=O)N2CCCC2)cc1	·	·	·	28	49*
Oc1ccccc1CN1CCCC(N2CCN(c3cccc(C(F)(F)F)c3)CC2)C1 (stereo not given)	-4	-15	0	-2	3
O=C(Nc1ccc(Cl)cc1)NC1CCCCC1Cc1ccco1 (stereo not given)	-8	-13	3	-5	-5
Oc1ccc(NCc2ccccc2OCc2ccccc2F)cc1	5	17	0	115*	14
COc1ccccc1NC(=O)N1CCN(c2ccccc2F)CC1	·	·	·	-12	-1
COc1ccc(N=Nc2nc3ccc(Br)cc3n2C)cc1	33*	23	0	-46	-7
Cc1ccc(S(=O)(=O)N(C)C)cc1NC(=O)Nc1ccccc1F	-27	64*	-1	-14	-3
NC(N)=NCCCC(NC(=O)c1ccccc1)C(=O)Nc1ccc2ccccc2c1 (stereo not given)	-16	54*	1	-32	-3
Cc1cc(C)n2nc(SCc3nnc(-c4ccccc4Br)o3)nc2n1	44*	-8	2	-1	-3
O=C(NCCO)C1(c2ccc(Cl)cc2)CCCC1	3	32*	0	11	-2
Cc1nc(NC(=O)CN2CCCCC2)sc1C(=O)N(C)C	3	7	0	-1	-1
NS(=O)(=O)c1cccc(NC(=O)CSc2nnc(NC3CC3)s2)c1	·	·	·	-10	0
Cc1c(C(=O)N2CC3(CC(c4cccc(NC(=O)[C@H]5CCC(=O)N5)c4)=NO3)C[C@@H]2C(N)=O)cc([N+](=O)[O-])cc1[N+](=O)[O-] (stereo not given in full)	1	-10	0	74*	7
COc1ccc(-c2nnc(SCC(=O)Oc3c(C)cccc3C)o2)cc1OC	-7	·	-1	·	·
CC1CCCCN1S(=O)(=O)c1ccc(C(=O)Nc2sc3c(c2C(N)=O)CC(C)(C)NC3(C)C)cc1 (stereo not given)	11	·	0	·	·
CCOC(=O)c1c(S(=O)(=O)NCC(=O)Nc2ccc(F)cc2C)c(C)n(C)c1C	·	·	0	·	·
CCN1CCN(c2nc(-c3ccccc3Cl)nc3ccccc23)CC1	-15	38*	-1	-10	-8
COc1ccccc1NC(=O)c1ccc(NC(=O)c2ccco2)cc1	-20	-14	0	1	-3
COCCn1c(SCC(=O)c2c(N)n(C3CC3)c(=O)[nH]c2=O)nnc1-c1ccc(Cl)cc1	-1	11	0	-4	40*
O=S(=O)(c1ccccc1)N1CCN(c2ccccc2)CC1	-1	-13	0	-10	0
CC(C)(C)c1ccc(NC(=O)CSc2n[nH]c(=O)n2-c2cccnc2)cc1	15	-21	1	-10	-2
COCCn1nnnc1SCC(=O)c1ccc(F)cc1	5	39*	1	-19	-8
CCOc1cc(CNCCc2ccc(S(N)(=O)=O)cc2)ccc1OCc1ccccc1	41*	4	0	-10	-3
COC(=O)c1ccc(C2C(Oc3ccccc3)C(=O)N2CCc2ccc(F)cc2)cc1 (stereo not given)	-15	36*	1	2	-2

Screening results (PubChem BioAssay)
